Pf growth 96h – P. falciparum growth inhibition at 96 hours; P. falciparum luciferase reporter growth, 96 h; Potency, µM (top dose mostly 28.7 µM), hits mostly inhibitors; 6.9% of 320,000 active; AID 504834
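P. falciparum expressing integrated firefly luciferase, in erythrocytes at 2% hematocrit, 0.05% parasitemia, incubated with compounds 96 h at 37 C, 5% CO2. Growth inhibition read as loss of luminescence; two-generation exposure targets delayed-death apicoplast inhibitors.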
Pf growth 48h – P. falciparum growth inhibition at 48 hours (one generation); Potency, µM (doses to about 28.7 µM), most hits filed as inhibitors; 5.9% of 310,000 active; P. falciparum luciferase growth in erythrocytes, 48 h; AID 504832
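Read-out is firefly luciferase luminescence from an integrated reporter in P. falciparum, so falling signal marks reduced parasite growth. Infected erythrocytes were at 2% hematocrit and 0.1% parasitemia (final) in Albumax-supplemented RPMI 1640.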
CHX counter – affects cycloheximide protein synthesis inhibition readout, counter-screen; cell reporter, cycloheximide protein synthesis inhibition counterscreen; max response, %; 12% of 300,000 active; in the data active = max response mostly above about 13%, no sharp cut-off; inactive = mostly below about 14%; note: read at 38.3 µM for the half of the compounds with a filed dose
MARV entry inh – blocks Marburg virus binding to or entry into cells. Marburg virus pseudotyped entry inhibition, cell reporter. Potency, µM (top dose mostly 37.8 µM), hits mostly inhibitors. 1.8% of 300,000 active. AID 540276; calls by dose curve; tested in HEK293 cells
Shiga inhibitor – inhibitors of Shiga toxin in Vero cells; inhibition, % at 38.7 µM; AID 2315; 9.2% of 290,000 active; Vero cells, Shiga toxin protein synthesis inhibition reporter; in the data active = inhibition mostly above about 28%, no sharp cut-off; inactive = mostly below about 43%
Lassa entry inh – Lassa virus entry inhibition; Lassa virus pseudotype entry inhibition, cell reporter; Potency, µM (titrated, usually from 37.9 µM), most hits filed as inhibitors; 1.2% of 300,000 active; AID 540256; calls by dose curve; tested in HEK293 cells; note: nearly all actives have a fitted effect of over 50% in size
Numbers stand for hits; 0 = inactive; ? = inconclusive; - = no result shown; + = active, no number. Hits are enriched below; roughly 19% of the tested compounds scored in any of these assays. Unless noted, calls come from the whole dose curve; as a rule, active = well fitted inhibition curve with a large enough effect; inconclusive = small, poorly fitted or top-dose-only effect, or another doubt; inactive = no such curve, though single readings can be large or run the other way.

SMILES	Pf growth 96h	Pf growth 48h	CHX counter	MARV entry inh	Shiga inhibitor	Lassa entry inh
CCOc1ccccc1NC(=O)C1CCCN(S(C)(=O)=O)C1 (stereo not drawn)	?	0	0	0	0	0
COCCNc1ncnc2c1cnn2-c1ccc(Cl)cc1	-	-	43.2	?	73.5	0
O=C1C=C(c2ccccc2)C[C@@H](c2ccc(Cl)cc2)C1	?	2.62µM	-	-	-	-
S=C(N/N=C/c1ccc2ncccc2c1)Nc1cccnc1	0	0	22.8	-	0	-
O=C(Nc1nccs1)c1ccc(COc2c(F)c(F)cc(F)c2F)cc1	0	?	56	-	80	-
Nc1nonc1C(=O)NCCNCc1cc(Br)ccc1OCc1ccccc1F	?	3.29µM	0	?	0	0
CSCC[C@H](NC(=O)N1CCn2c1nc1ccccc12)C(=O)NCc1ccc(F)cc1	12µM	?	0	-	0	-
COc1ccc(C(=O)Cc2cc3ccccc3oc2=O)cc1	0	0	28	-	61	-
Cc1ccc(C(C)(C)c2ccc(C)cc2)cc1	0	0	-	-	-	-
Cc1ccc2[nH]c(O)c(N=Nc3nc4ccccc4s3)c2c1	?	0	0	0	0	?
CCOc1ccc2nc(N3CCC(C(=O)Nc4ccc(Br)cc4F)CC3)sc2c1	-	-	35	?	173	-
COc1cc(/C=C(\C#N)C(=O)NCC2CCCO2)ccc1OC(=O)c1ccco1 (stereo not drawn)	0	0	-	?	-	0
COCCn1c(C)cc(/C=C2/NC(=O)N(c3ccc(Cl)cc3)C2=O)c1C	?	?	55.0	0	0	0
CCCN(CCC)CCNC(=O)Cn1cc2c(n1)-c1c(oc(C(=O)N3CCCC3)c1C)CC2	-	-	-	-	-	0
CN1CCN(C(=S)c2cn(CCOc3ccccc3F)c3ccccc23)CC1	0	?	0	?	0	0
CCN1C(=O)S/C(=C/c2c(OCc3ccc(C(=O)O)cc3)ccc3ccccc23)C1=O	6.6µM	?	0	0	0	0
COCc1c(C(=O)N/N=C(/C)c2ccc(OCc3ccccc3)cc2)nnn1-c1nonc1N	0	0	23	?	97	0
CN(C)S(=O)(=O)Oc1ccc(C(=O)Nc2cccc(Cl)c2)cc1	0	0	55.5	?	89.1	0
CCOc1cc(C2NN=C(c3ccccc3)S2)ccc1OCc1ccccc1Cl (stereo not drawn)	0	0	45	?	66	?
COC(=O)Nc1sc2c(c1C(=O)NCc1ccco1)CCCC2	?	0	0	0	0	0
Nn1c(Cc2cccc3ccccc23)nnc1SCC(=O)NCC1CCCO1 (stereo not drawn)	0	0	-	0	-	0
COc1ccc(OC)c(C(=O)CC2OC(=O)c3ccccc32)c1 (stereo not drawn)	?	?	0	?	0	0
CC(=O)Nc1cccc(-c2nc3ccccc3[nH]2)c1	?	0	0	0	0	0
COc1ccc(NS(=O)(=O)c2cc(NC(=O)COc3ccc(OC)cc3)ccc2N2CCOCC2)cc1	-	-	-	0	-	0
COc1cccc(CNC(=O)CCl)c1	10.4µM	?	0	0	0	0
SMILES	Pf growth 96h	Pf growth 48h	CHX counter	MARV entry inh	Shiga inhibitor	Lassa entry inh
CC(/C=N/Nc1nc2ccccc2[nH]1)=C\c1ccccc1	?	?	23	7.3µM	0	?
COc1ccc(C(=O)Nc2ccccc2C(=O)NCc2ccco2)cc1OC	?	-	0	0	0	?
COC(=O)C1=C(C)Nc2c(c(=O)n(C)c(=O)n2C)C1c1cccs1 (stereo not drawn)	-	0	0	0	0	0
COc1cccc(C(=O)NCC(C)(C)SCc2ccc(F)cc2)c1	0	0	0	-	0	-
CC(=O)Nc1c2c(nn1-c1cccc(Cl)c1)CS(=O)C2 (stereo not drawn)	0	-	0	-	0	-
O=C(N/N=C/c1ccc(-c2cccc([N+](=O)[O-])c2)o1)c1ccccc1O	0	?	0	?	0	?
Clc1ccc(-n2ncc3c(NCc4cccs4)ncnc32)cc1	?	?	0	0	0	0
Cc1occc1-c1nnc(SCC(=O)N2c3ccccc3CCc3ccccc32)n1C	-	7.4µM	0	0	0	0
COc1ccc(NC(=O)CSc2nnnn2-c2ccc(OC)cc2)cc1	-	0	0	0	0	0
COc1ccc(S(=O)(=O)N2CCN(C(=O)C3CCC3)CC2)cc1	?	?	-	0	-	0
CCN(CC)C(=O)c1cnn(-c2ccccc2)c1NC(=O)c1ccccc1F	0.93µM	0	0	0	0	0
C/C(CCC(=O)OC[C@H]1O[C@H](C#Cc2ccccc2)C=C[C@@H]1Oc1ccc(C)cc1)=N\O[C@@H](C)CN1CCCCc2nc(C)c(C)cc21	4.1µM	15µM	0	?	0	0
CC(=O)Nc1c(Br)cc2c(c1Br)C(=O)c1ccccc1-2	-	-	-	0	-	0
COc1ccc(CNC(=O)COc2cc3c(c4oc(=O)cc(C)c24)CCC(C)(C)O3)cc1	8.3µM	?	0	-	0	-
Fc1ccc(CSc2nncn2NC/C=C/c2ccccc2)cc1	?	?	0	0	0	0
c1coc(CNc2nc3ccccc3n2CCN2CCOCC2)c1	-	?	0	0	0	0
Cc1ccc(NC(=S)Nc2cc(-c3ccccc3)[nH]n2)cc1Cl	0	?	13.4	0	48.3	-
O=C(OCCNc1nc(-c2ccccc2)nc2ccccc12)c1ccncc1	0	?	0	-	0	-
COc1ccc(C2N=C(c3ccccc3)NO2)cc1OC (stereo not drawn)	0	0	21.9	0	86.7	?
O=C(Nc1cccc(Cl)c1)ON=C1c2ccccc2-c2ccccc21	0	0	0	0	0	0
O=C(CCc1ccccc1)Nc1cc(C(=O)O)cc(C(=O)O)c1	1.47µM	0	0	0	0	0
COc1ccc(S(=O)(=O)NC2CC3CCC2C3)cc1 (stereo not drawn)	8.28µM	0	0	0	-	0
CCOc1ccc(/C=N/NC(=O)C(C)N(c2ccc(OC)cc2)S(C)(=O)=O)cc1OCC (stereo not drawn)	0	?	0	-	0	-
O=C(CCn1c(=O)sc2ccccc21)NC1=NCCS1	?	0	0	0	0	0
CCC1CN(C(=O)N2CCC(C(=O)NCc3ccco3)CC2)c2cc(C)ccc2O1 (stereo not drawn)	13µM	0	0	0	0	?
SMILES	Pf growth 96h	Pf growth 48h	CHX counter	MARV entry inh	Shiga inhibitor	Lassa entry inh
CCOC(=O)C1(CCCc2ccccc2)CCN(C(=O)c2ocnc2C)CC1	0	?	0	0	0	2.8µM
Cc1ccc(-c2ccc(C(=O)O)o2)cc1Cl	0	0	16	0	0	?
CCC(N)C12CC3CC(CC(O)(C3)C1)C2 (stereo not drawn)	0	0	0	0	0	0
COc1ccccc1NS(=O)(=O)c1ccc(C(=O)NCC(c2ccco2)N(C)C)cc1 (stereo not drawn)	0	0	-	-	-	-
COc1ccc(S(=O)(=O)N2CCN(Cc3cccc(OC)c3)CC2)cc1	?	0	0	-	0	-
O=C(NC1CC1)c1ccc(CS(=O)c2ccc(Br)cc2)o1 (stereo not drawn)	10µM	0	0	-	0	-
